Records with an inconclusive call do not appear. A number with no mark means an inactive call. Unless noted, the call rests on the fitted dose curve.
System: estrogen-related receptor alpha (ERRalpha) with PGC-1alpha coactivator, human
Experiment: qHTS assay to identify small molecule antagonists of the estrogen related receptor signaling pathway with the pleiotropic PPARgamma coactivator (PGC) (AID 1224821);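 further: lower luminescence signal means antagonism of PGC/ERR signalling; nearly all actives have a fitted effect of over 50% in size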
Conditions: ERR/PGC reporter cell line, luciferase, antagonist mode; series mostly up to 46.1 µM; activity change, negative = inhibition: at the top concentration
In short: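 A PGC/ERR cell line supplied by NTP is seeded, allowed 6 h at 37 C, and treated with test compounds in DMSO for 18 h. Signal is then measured as luciferase luminescence using One-Glo.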
For `CN(C)CCC=C1c2ccccc2C=Cc2ccccc21`, the “activity change, negative = inhibition” value was 8.27%.
In the case of `OCCN1CCN(CCCN2c3ccccc3Sc3ccc(Cl)cc32)CC1`, the “activity change, negative = inhibition” value is reported as -6.31%.
For `CCCC(C(=O)OCCN(CC)CC)(c1ccccc1)c1ccccc1`, the “activity change, negative = inhibition” value was -23.1%.

System: not listed separately
Experiment: qHTS assay to identify small molecule antagonists of the estrogen related receptor signaling pathway with the pleiotropic PPARgamma coactivator (PGC) cell viability counter screen (AID 1224822; active means well fitted cell-killing curve with a large enough effect in the repeat runs;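 further: viability read after 17.5 h compound exposure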)
Conditions: ERR/PGC reporter cell line viability counter screen; series mostly up to 46.1 µM; viability change, negative = cytotoxic: at the top concentration
In short: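 Multiplexed viability counter screen run in PGC/ERR cells treated with compounds for 17.5 h at 37 C; live-cell protease signal measured by CellTiter-Fluor fluorescence.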
With `OCCN1CCN(CCCN2c3ccccc3Sc3ccc(Cl)cc32)CC1` the “viability change, negative = cytotoxic” value was -18.2%.
For `Nc1nc2ccc([N+](=O)[O-])cc2s1`, the “viability change, negative = cytotoxic” value was -8.53% [at 92.2 µM].
For `CC(C)COCC(CN(Cc1ccccc1)c1ccccc1)N1CCCC1` (stereo unspecified), the “viability change, negative = cytotoxic” value was 3.76%.

Reference: PubChem BioAssay (Tox21)
On the % scale 0 is the no-effect control and ±100 the full control effect.
